# Assay results as given in PubChem BioAssay (NCATS).
# Records with an inconclusive call do not appear. Activity calls are given as the source filed them. Calls follow the shape of the dose curve; as a rule, active = well fitted inhibition curve with a large enough effect; inconclusive = small, poorly fitted or top-dose-only effect; inactive = no such curve, though single readings can be large or run the other way.
# Experiment: HTS Assay for Allosteric Antagonists of the Human D2 Dopamine Receptor: Hit Validation in HTRF (AID 624455);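 also: stable D1 dopamine receptor cell line scored for blocking the D1 response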
# Details: Cells stably expressing D1 dopamine receptor, inhibition mode; series mostly up to 46.1 µM; activity, negative = inhibition: at the top concentration
# How it was run: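 Hit validation in cells stably expressing the D1 dopamine receptor, run in HTRF format. Compounds were tested for their ability to inhibit the D1-mediated response.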
# % is scaled to controls: 0 for no effect and ±100 for the full control effect.
Structure (SMILES),"activity, negative = inhibition",outcome
C[C@](N)(Cc1ccc(O)cc1)C(=O)O,5.73% (inactive),
CC(C)(C(=O)O)c1ccc(C(O)CCCN2CCC(C(O)(c3ccccc3)c3ccccc3)CC2)cc1 (stereo not drawn),5.46% (inactive),
CC(C)(C)c1onc(OCP(=O)(O)O)c1CC(N)C(=O)O (stereo not drawn),,inactive
N=c1c[n+](N2CCOCC2)[n-]o1,5.24% (inactive),
C[C@]12C[C@H](O)[C@H]3[C@@H](CCC4=CC(=O)CC[C@@]43C)[C@@H]1CC[C@@H]2C(=O)CO,-5.27% (inactive),
C=Cc1c(C)c2cc3[nH]c(cc4nc(cc5nc(cc1[nH]2)C(C)=C5CCC(=O)O)C(CCC(=O)O)=C4C)c(C)c3C=C,-27.8% (inactive),
CCN(CC)CCNC(=O)c1cc(Cl)c(N)cc1OC,-2.02% (inactive),
NC(N)=NCCC[C@H](N)C(=O)O,-1.4% (inactive),
CN1CCN(C2Cc3ccccc3Sc3ccc(Cl)cc32)CC1 (stereo not drawn),7.11% (inactive),
CN(C)CCOC(C)(c1ccccc1)c1ccccn1 (stereo not drawn),0.708% (inactive),
CNC(=O)Oc1ccc2c(c1)[C@]1(C)CCN(C)[C@@H]1N2C,-2.98% (inactive),
NC1CCN(c2cccc(Cl)n2)CC1,-7.01% (inactive),
CCN(CC)C(C)CN1c2ccccc2Sc2ccccc21 (stereo not drawn),8.07% (inactive),
CNCCC(Oc1ccc(C(F)(F)F)cc1)c1ccccc1 (stereo not drawn),1.52% (inactive),
CC1=C(CC(=O)O)c2cc(F)ccc2/C1=C\c1ccc(S(C)(=O)=O)cc1,0.944% (inactive),
CC(C)C(=O)c1c(C(C)C)nn2ccccc12,-6.8% (inactive),
COCCOC(=O)C1=C(C)NC(C)=C(C(=O)OC/C=C/c2ccccc2)C1c1cccc([N+](=O)[O-])c1 (stereo not drawn),-4.69% (inactive),
CCCn1cnc2c1c(=O)n(CCCCC(C)=O)c(=O)n2C,-26.1% (inactive),
O=C1N=C(O)CN1/N=C/c1ccc(-c2ccc([N+](=O)[O-])cc2)o1,0.708% (inactive),
Cc1cc(N)c2ccccc2[n+]1CCCCCCCCCC[n+]1c(C)cc(N)c2ccccc21,3.44% (inactive),
OCc1cc(C(O)CNCCCCCCOCCCCc2ccccc2)ccc1O (stereo not drawn),-5.34% (inactive),
CCCCCCCCCCCCCCCC(=O)NCCO,-0.448% (inactive),
C#CCN(C)Cc1ccccc1,-2.54% (inactive),
